Compounds without any hit were thinned out: in the full panel of roughly 83,000, 20% have a hit.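 Assay: single dose, 48 h. Readout: percent growth (0 = no net growth; negative = cell death). Active: <10.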 A number with no mark means an inactive call. Activity calls are given as the source filed them.
Key:
Test in all cases: NCI-60 one-dose screen, 48 h (100 = growth as untreated, 0 = no growth, -100 = all killed)
Conditions in all cases: 10 µM unless noted
[1] = test system: NCI-H23 lung
[2] = test system: NCI-H226 lung
[3] = test system: NCI-H322M lung
[4] = test system: HOP-62 NSCLC
[5] = test system: NCI-H460 lung
[6] = test system: NCI-H522 lung
[7] = test system: A549/ATCC NSCLC
[8] = test system: 786-0 renal
[9] = test system: COLO 205 colon

Row | Compound | growth [1] | growth [2] | growth [3] | growth [4] | growth [5] | growth [6] | growth [7] | growth [8] | growth [9]
1 | Nc1ncnc2c1N=C(c1ccc(F)cc1)CC(c1sc(Cl)nc1Cl)N2 (centres undefined) | 92.9% | 90.1% | 106% | 105% | 101% | 88.7% | 92.4% | 92.6% | 104%
2 | Cc1ccc(N=CNN=C(N)N)cc1 | 106% | 92% | 111% | 102% | 120% | 95.4% | 100% | 115% | 113%
3 | CCCCCNCCCCCNc1cc(OC)cc2cccnc12 | 90.7% | 94% | 89.4% | 79.1% | 95.9% | 89.6% | 96.1% | 83.1% | 63.6%
4 | CCCc1cc2c(cc1CN(Cc1cc3c(cc1CCC)OCO3)C(=N)OCC)OCO2 | 79.8% | 86.4% | 91.9% | 83.7% | 75.5% | 54.2% | 71.8% | 89.7% | 93.6%
5 | Cc1[nH]nc2ccc3nc(-c4ccc5[nH]ncc5c4)c4c(c3c12)CCCC4 | 31.1% | 16.2% | 36.9% | 18.5% | 19.3% | 0.13% (active) | 12.6% | 34.4% | 8.58% (active)
6 | O=c1c2sc3ncc(Cl)cc3c2nnn1-c1cccc(Cl)c1 | 83.8% | 33.4% | 56.8% | 47.7% | 22% | 82% | 42.5% | 72.5% | 89.4%
7 | C/C(=N\OC(=O)Nc1ccccc1)c1ccccc1 | 105% | 95.2% | 99.1% | 118% | 103% | 98.6% | 88.3% | 99.3% | 114%
8 | COc1cc(Nc2ccnc3ccc(Br)cc23)cc(OC)c1OC | 53.8% | 78.8% | 63.5% | 23.2% | 7.02% (active) | -17.8% (active) | 37.5% | – | 39%
9 | COc1ccc2c(c1)N(CCO)C1=C(C(=O)OC1)C2c1cccc(Br)c1 (centres undefined) | 29.2% | -5.22% (active) | 29% | 29.4% | 2.07% (active) | -19.2% (active) | 16.4% | 21.4% | -47.2% (active)
10 | C=C(C)[C@@H]1CC[C@]2(C)[C@H](CC=C3[C@@H]4C[C@](C)(C(=O)N5CCN(C)CC5)CC[C@]4(C)CC[C@]32C)[C@@]1(C)CCC#N | 72.5% | 69.6% | 85.1% | 63.1% | 28% | 79.8% | 55.3% | 71.5% | 45.2%
11 | O=C(NCC(c1ccsc1)N1CCCCCC1)c1ccc(C(F)(F)F)cc1 (centres undefined) | 93% | 91.9% | 99.9% | 113% | 100% | 92.8% | 96.5% | 96.9% | 102%
12 | CC1=C(O)C(=O)C(c2c(C)cc(C)c(Br)c2C)=C(O)C1=O | 40.7% | 83.3% | 71.5% | 69.9% | 35.5% | 66.8% | 44.1% | 56.8% | 75.8%
13 | COc1cc2c(cc1OC)C(=O)OC2 | 118% | 93.4% | 116% | 113% | 110% | 111% | 104% | 114% | 134%
14 | C/C(=C\C(=N\N=C(N)N)c1ccc(Cl)cc1)c1ccc(Cl)cc1 | -71.5% (active) | -69.6% (active) | -36% (active) | -86.3% (active) | -66.8% (active) | -88.4% (active) | -81.3% (active) | -70.3% (active) | -90.2% (active)
15 | CCCCNCC(O)c1cc(-c2ccc(C(F)(F)F)cc2)nc(-c2ccc(C(F)(F)F)cc2)c1 (centres undefined) | -63.9% (active) | -76.2% (active) | -74.3% (active) | -90.5% (active) | -76.7% (active) | -79% (active) | -83.5% (active) | -78.7% (active) | -87.2% (active)

From PubChem BioAssay (NCI)
